Assay results: PubChem BioAssay
Active and inactive are the calls of the source. Unless noted, the rule behind the calls is not given here.

Legend:
[1] = test system: Wnt5a (protein binding on small-molecule microarray); assay: small molecules binding Wnt5a protein – biophysical, small-molecule microarray, 635/667 nm fluorescence, primary screen (AID 1142); conditions: 635 nm fluorescence, higher = more signal;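 note: fluorescence read at 667 nm with signal to noise per printed feature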
[2] = ATP-based viability of Huh7 replicon cells – cell-based, CellTiter-Glo luminescence, basal, 48 h, cytotoxicity control for HCV replication inhibitor project, primary screen (AID 1143); conditions: higher = more signal, called active from +8 up or from −8 down;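 note: Huh7 hepatoma cells carrying a hepatitis C replication reporter with no stimulus; test concentration not given here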
[3] = Pseudomonas biofilm growth suppression – PAO1 strain, BacTiter-Glo luminescence, LB-PBS, primary screen (AID 1144); conditions: P. aeruginosa PAO1 biofilm, 12 h, higher = more signal
[4] = basal CRE-LacZ reporter activity in PC12 – cell-based, unstimulated, primary screen (AID 1145); conditions: no forskolin, luminescence, 4.5 h, higher = more signal, called active from +8 up or from −8 down
[5] = forskolin-driven CRE-LacZ activity in PC12 – cell-based, CRE-LacZ reporter, forskolin-stimulated, primary screen (AID 1146); conditions: luminescence, 4.5 h, higher = more signal, called active from +8 up or from −8 down;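 note: PC12 cells with 6xCRE LacZ reporter stimulated by forskolin 10 µM; beta-galactosidase reporter signal reflecting CREB driven transcription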
[6] = target: Streptavidin (Streptomyces avidinii) (UniProt P22629); assay: compounds binding control protein streptavidin – biophysical, small-molecule microarray, 635/667 nm fluorescence, artefact control for SMM compound annotation, primary screen (AID 1147); conditions: higher = more signal;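 note: signal reflects streptavidin binding to arrayed compounds as a control protein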
Streptavidin (Streptomyces avidinii), sequence (P22629 whole entry, looked up): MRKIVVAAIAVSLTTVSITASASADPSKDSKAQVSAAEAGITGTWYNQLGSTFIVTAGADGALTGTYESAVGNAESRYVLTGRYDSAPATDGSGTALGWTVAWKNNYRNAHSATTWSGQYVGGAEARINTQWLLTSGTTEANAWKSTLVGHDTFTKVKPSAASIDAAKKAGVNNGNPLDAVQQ

[7] = probe aInhba binding on compound microarray – biochemical, small-molecule microarray, 635/667 nm fluorescence, primary screen (AID 1148); conditions: higher = more signal;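 note: score merges 667nm spot fluorescence with signal-to-noise for antibody binding to printed compounds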
Torsin-1A (Homo sapiens) [8] = target: Torsin-1A (Homo sapiens) (UniProt O14656); assay: TOR1A wild-type binding on microarray – cell lysate, small-molecule microarray, lysate, 635/667 nm, primary screen (AID 1149); conditions: COS7 hTOR1A-WT lysate, 635 nm fluorescence, higher = more signal
Torsin-1A (Homo sapiens), sequence (O14656 whole entry, looked up): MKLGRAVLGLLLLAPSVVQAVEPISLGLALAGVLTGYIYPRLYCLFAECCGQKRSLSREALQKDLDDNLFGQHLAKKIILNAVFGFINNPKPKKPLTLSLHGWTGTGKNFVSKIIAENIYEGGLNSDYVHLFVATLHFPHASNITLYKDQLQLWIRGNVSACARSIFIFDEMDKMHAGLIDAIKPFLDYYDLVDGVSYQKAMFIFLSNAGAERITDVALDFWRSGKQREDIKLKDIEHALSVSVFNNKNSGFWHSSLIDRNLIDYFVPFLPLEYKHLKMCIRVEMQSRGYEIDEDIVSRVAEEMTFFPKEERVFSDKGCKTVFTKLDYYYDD

Torsin-1A (Homo sapiens) [9] = target: Torsin-1A (Homo sapiens) (UniProt O14656); assay: torsin A mutant lysate binding on microarrays – cell lysate, small-molecule microarray, COS7 lysate, 635/667 nm fluorescence, primary screen (AID 1150); conditions: COS7 hTOR1A mutant lysate, 635 nm fluorescence, higher = more signal;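 note: score pools 667 nm emission and signal to noise measuring lysate protein binding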
[10] = test system: Sonic hedgehog protein (Shh); assay: Sonic hedgehog microarray binding compounds – biochemical, small-molecule microarray, 635/667 nm fluorescence, primary screen (AID 1151); conditions: 635 nm fluorescence, higher = more signal;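 note: Shh protein binding to compounds spotted on small-molecule microarray slides; score combines spot fluorescence intensity with signal-to-noise across triplicate slides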

SMILES	composite z-score [1]	z-score [2]	z-score [3]	z-score [4]	z-score [5]	composite z-score [6]	composite z-score [7]	composite z-score (Torsin-1A (Homo sapiens) [8])	composite z-score (Torsin-1A (Homo sapiens) [9])	composite z-score [10]
CN(C)C(=O)[C@@]1(CCC(=O)OC(C)(C)C)N=C(c2ccc(OCCCO)cc2)O[C@H]1c1ccccc1	0.257	-4.42 (inactive)	-0.573 (inactive)	0.195 (inactive)	-1.4 (inactive)	0.0732	0.776	0.635	1.74	-0.467
C=CCOC(=O)[C@H]1[C@@H]2C(=O)O[C@@H](c3ccccc3)[C@@H](c3ccccc3)N2[C@@H](c2ccc(OCCOC(=O)[C@@H]3C[C@@H]4C(=O)NCC(=O)N4[C@@H]3c3ccc(O)cc3)cc2)[C@]12C(=O)Nc1ccccc12	0.773	-0.987 (inactive)	-0.759 (inactive)	0.0205 (inactive)	-0.979 (inactive)	-0.0156	-0.0221	0.342	0.767	2.28
COCC1=C2[C@@H](CCc3ccccc3)OB(O)C[C@@H]2[C@@H]2C(=O)N(Cc3ccccc3)C(=O)[C@@H]2C1	0.278	0.0597 (inactive)	1.07 (inactive)	0.663 (inactive)	-0.0777 (inactive)	0.0569	-0.152	-0.427	0.0316	0.333
CC(=O)NCCCC[C@@H]1NC(=O)[C@@H]2C[C@H](C(=O)NCCCCN(C)C)[C@H](c3ccc(O)cc3)N2C1=O	-0.465	0.0068 (inactive)	-1.02 (inactive)	-0.809 (inactive)	-0.174 (inactive)	-0.506	-0.23	-0.893	-0.88	0.54
COC(=O)c1c(CC[C@@H](CO)NC(=O)N[C@@H](Cc2ccccc2)Cn2cc(C3(O)CCCCC3)nn2)oc(C(C)=O)c1C(=O)OC	0.636	-5.52 (inactive)	-1.73 (inactive)	0.512 (inactive)	-1.36 (inactive)	1.16	-0.0178	0.69	0.405	1.7
COc1ccc(CCNC(=O)[C@@]2(c3ccc([N+](=O)[O-])cc3)CC(=O)N(CC34CC5CC(CC(C5)C3)C4)[C@@H]2c2ccc(CO)cc2)cc1	0.145	-5.75 (inactive)	-1.36 (inactive)	-0.062 (inactive)	0.164 (inactive)	0.531	0.327	0.246	0.388	0.948
C=CCN1C(=O)[C@]2(O[C@H](CCO)[C@@H]([Si](C)(C)c3ccc(OC)cc3)[C@@H]2C)c2cc(NC(=O)[C@H](C)O)ccc21	0.276	-6.12 (inactive)	1.01 (inactive)	6.89 (inactive)	-0.144 (inactive)	0.553	0.339	0.725	0.499	1.34
C=C(C(=O)CC[C@H](OC(C)=O)c1ccc(OCCO)cc1)C(C)C	0.35	-8.04 (active)	-0.28 (inactive)	1.63 (inactive)	0.655 (inactive)	0.934	-0.125	0.612	0.909	2.13
C=CC[C@]1(C(=O)N2CCOCC2)N=C(c2ccc(OCCCO)cc2)O[C@H]1c1ccccc1	0.514	-2.02 (inactive)	-0.248 (inactive)	1.34 (inactive)	-0.302 (inactive)	0.954	0.0561	-0.267	0.96	-0.509
N#Cc1ccc(NN2C(C(O)C3CCCCC3)C=CC3C(=O)N(c4ccccc4)C(=O)C32)cc1 (stereo not given)	0.4	0.124 (inactive)	-0.984 (inactive)	0.808 (inactive)	1.47 (inactive)	1.75	0.134	0.439	0.361	-0.81
CCOC(=O)C1=C[C@@H](CC)N(S(=O)(=O)c2ccc(C)cc2)[C@H]1c1ccccc1	0.214	-3.47 (inactive)	-0.0903 (inactive)	0.22 (inactive)	-0.55 (inactive)	1.09	0.226	0.391	0.637	0.0552
O=C1OCCC/C=C\[C@H]2OC34C=CCN(Cn5nnc6ccccc65)C(=O)[C@H]3N(CCCCCO)C(=O)[C@@H]4C12 (stereo not given in full)	-0.883	-0.19 (inactive)	-0.477 (inactive)	-0.35 (inactive)	-0.26 (inactive)	-1.21	-0.0762	-2.35	-0.736	0.436
CCC(CC)C(O)C1C=CC2C(=O)N(c3ccccc3)C(=O)C2N1Nc1ccc(C#N)cc1 (stereo not given)	0.658	0.625 (inactive)	-0.939 (inactive)	1.01 (inactive)	0.435 (inactive)	1.24	0.75	0.223	0.775	-0.41
COc1ccccc1CN1C(=O)c2ccccc2[C@@H](C(=O)NCCN2CCOCC2)[C@@H]1c1ccc(CO)cc1	0.274	-0.916 (inactive)	-1.04 (inactive)	0.001 (inactive)	-1.09 (inactive)	0.156	-0.13	0.52	0.767	0.197
C[N+](C)(C)CCCCCCNC(=O)[C@H]1C[C@H]2C(=O)N3CCC[C@H]3C(=O)N2[C@H]1c1ccc(O)cc1	-0.214	-2.61 (inactive)	-0.911 (inactive)	-0.813 (inactive)	-0.935 (inactive)	-0.715	0.0184	0.0048	0.599	1.92
COc1ccc([Si](C)(C)[C@@H]2[C@@H](CC(=O)N3CCC[C@H]3CO)O[C@]3(C(=O)N(C)c4c(Br)cc(C)cc43)[C@H]2C)cc1	0.29	-2.39 (inactive)	0.74 (inactive)	6.67 (inactive)	0.157 (inactive)	0.367	-0.103	0.178	0.67	1.43
Cc1ccc(F)cc1S(=O)(=O)N[C@@H]1CCN(Cc2ccc(-c3ccccc3)cc2)C1	0.116	-6.41 (inactive)	0.00325 (inactive)	6.48 (inactive)	0.959 (inactive)	-0.164	-0.128	0.606	0.743	0.98
COCCOC(=O)N1C(=O)[C@@]2(c3cc(C#CC4(O)CCCCCC4)ccc31)[C@H](C(=O)N1CCCCCCC1)[C@H]1C(=O)O[C@H](c3ccccc3)[C@H](c3ccccc3)N1[C@@H]2c1ccccc1OCCO	0.647	-5.2 (inactive)	0.148 (inactive)	0.749 (inactive)	-0.551 (inactive)	1.96	1.22	0.601	1.26	1.37
Cc1ccc(S[C@]2(C(=O)NC3CC3)CC(=O)N(C3CCCCC3)[C@@H]2c2ccc(CO)cc2I)cc1	0.136	-3.4 (inactive)	-0.128 (inactive)	0.362 (inactive)	0.681 (inactive)	0.936	-0.0375	0.254	0.582	1.77
